Source: PubChem BioAssay (NCI)
The panel holds about 79,000 compounds, 15% with a hit somewhere; the sample as a whole holds those more often. The source made the active and inactive calls. No stated cut-off is given here; in the data, active means growth inhibition above about 70%; inactive means the rest.

Experiments:
[1] = NCI Yeast Anticancer Drug Screen. Data for the rad52 strain (AID 147);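 further: 0% = growth of vehicle-treated control cultures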; conditions: S. cerevisiae rad52 mutant growth inhibition, hits give high values
Method in brief: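 Here a repair-compromised yeast strain receives each compound; its growth is then quantified and normalised to vehicle-only controls.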

[2] = NCI Yeast Anticancer Drug Screen. Data for the wt1 strain (AID 149);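 further: 0% = growth of vehicle-treated wt1 cultures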; conditions: S. cerevisiae wt1 strain (SPY 50644) growth inhibition, hits give high values
Method in brief: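 Vehicle-normalised growth inhibition; strain wt1; compound exposure.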

[3] = NCI Yeast Anticancer Drug Screen. Data for the rad50EPP+ strain (AID 151);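 further: 0% = growth of vehicle-treated control cultures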; conditions: S. cerevisiae rad50 mutant strain, hits give high values
Method in brief: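 Read-out is yeast growth inhibition relative to vehicle; cells used were the rad50EPP+ strain.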

[4] = NCI Yeast Anticancer Drug Screen. Data for the mgt1 strain (AID 153); conditions: S. cerevisiae mgt1 mutant growth inhibition, hits give high values
Method in brief: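 Measured: inhibition of mgt1 yeast growth by compound, normalized to vehicle-treated cultures.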

[5] = NCI Yeast Anticancer Drug Screen. Data for the rad50 strain (AID 155);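 further: 0% = growth of vehicle-only cultures of the same strain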; conditions: S. cerevisiae rad50 strain growth inhibition, hits give high values
Method in brief: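 A DNA repair-deficient yeast mutant serves as the test organism; compound-induced growth inhibition is calculated against vehicle-treated cells.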

[6] = NCI Yeast Anticancer Drug Screen. Data for the mec2-1 strain (AID 157); conditions: S. cerevisiae mec2-1 strain, hits give high values
Method in brief: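 Using mec2-1 yeast: add compound, measure growth, express inhibition versus vehicle-treated cultures.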

[7] = NCI Yeast Anticancer Drug Screen. Data for the rad14 strain (AID 159);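 further: 0% = growth of vehicle-treated control cultures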; conditions: S. cerevisiae rad14 strain growth inhibition, hits give high values
Method in brief: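 Vehicle-treated cultures served as the baseline for growth inhibition of a DNA repair-mutant yeast strain exposed to each compound.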

[8] = NCI Yeast Anticancer Drug Screen. Data for the sgs1 mgt1 strain (AID 161);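 further: 0% = growth of cultures given vehicle only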; conditions: S. cerevisiae sgs1 mgt1 strain, hits give high values
Method in brief: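 Growth of a repair-deficient yeast mutant was monitored after compound treatment and expressed as inhibition relative to vehicle-treated cultures.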

[9] = NCI Yeast Anticancer Drug Screen. Data for the CLN2oe strain (AID 163);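 further: 0% = growth of vehicle-only control cultures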; conditions: S. cerevisiae CLN2oe strain, hits give high values
Method in brief: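 Whole-cell yeast growth assay. A strain engineered for altered cell-cycle control received compound, and inhibition relative to vehicle-treated cultures was recorded.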

[10] = NCI Yeast Anticancer Drug Screen. Data for the cln2 rad14 strain (AID 165);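 further: 0% = growth equal to vehicle treated cultures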; conditions: S. cerevisiae cln2 rad14 strain, hits give high values
Method in brief: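 Yeast strain cln2 rad14, bearing defects in cell cycle control and DNA repair, serves as the test system; values reflect growth inhibition compared with vehicle.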

[11] = NCI Yeast Anticancer Drug Screen. Data for the bub3 strain (AID 167); conditions: S. cerevisiae bub3 mutant strain, hits give high values
Method in brief: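 Inhibition values come from growth of compound-treated mutant yeast normalised to vehicle-treated controls.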

[12] = NCI Yeast Anticancer Drug Screen. Data for the wt2 strain (AID 169);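 further: 0% = growth of vehicle-treated yeast cultures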; conditions: S. cerevisiae wt2 strain growth inhibition, hits give high values
Method in brief: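 Treated yeast vs. vehicle-treated yeast: growth inhibition determined.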

[13] = NCI Yeast Anticancer Drug Screen. Data for the mlh1 strain (AID 171);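 further: 0% = growth of vehicle-treated control cultures of the same strain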; conditions: S. cerevisiae mlh1 strain growth inhibition, hits give high values
Method in brief: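 A yeast strain with a defined genetic lesion serves as the test organism. Cultures receive compound or vehicle, and growth is measured.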

[14] = NCI Yeast Anticancer Drug Screen. Data for the sgs1 strain (AID 173);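 further: 0% = growth of vehicle-only control cultures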; conditions: S. cerevisiae sgs1 mutant, hits give high values
Method in brief: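 A genetically defined yeast mutant is incubated with the test compound, and its growth is compared to that of the same strain given vehicle.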

[15] = NCI Yeast Anticancer Drug Screen. Data for the mlh1 rad18 strain (AID 175); conditions: S. cerevisiae mlh1 rad18 strain growth inhibition, hits give high values
Method in brief: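 Steps: expose repair-defective yeast to compound; measure growth; express inhibition against vehicle-treated controls.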

[16] = NCI Yeast Anticancer Drug Screen. Data for the rad18 strain (AID 177); conditions: S. cerevisiae rad18 mutant growth inhibition, hits give high values
Method in brief: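 Measured value is growth inhibition of a yeast strain bearing a DNA repair alteration, referenced to vehicle-treated cells.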

[17] = at 5.0 µM (retest, dose inferred, filed as 0.5)
[18] = at 50.0 µM (retest, dose inferred, filed as 5.0)

Measured: growth inhibition

O=c1oc2ccccc2c(O)c1C(c1ccc2ccccc2c1)c1c(O)c2ccccc2oc1=O
inactive: [1]; at 1.2 µM -8% | [1]; at 3.7 µM 12% | [1]; at 11.0 µM 21% | [1]; at 33.0 µM 64% | [2]; at 1.2 µM -10% | [2]; at 3.7 µM 4% | [2]; at 11.0 µM 1% | [2]; at 33.0 µM 50% | [3]; at 1.2 µM 6% | [3]; at 3.7 µM 41% | [3]; at 11.0 µM 51% | [3]; at 33.0 µM 50% | [3]; at 100.0 µM 46% | [4]; at 1.2 µM 17% | [4]; at 3.7 µM 17% | [4]; at 11.0 µM 33% | [5]; at 1.2 µM 12% | [5]; at 3.7 µM 10% | [5]; [17] 47% | [5]; at 11.0 µM 17% | [5]; at 33.0 µM 58% | [6]; at 1.2 µM 10% | [6]; at 3.7 µM 15% | [6]; [17] 17% | [6]; at 11.0 µM 31% | [7]; at 1.2 µM 12% | [7]; at 3.7 µM 21% | [7]; at 11.0 µM 26% | [7]; at 33.0 µM 66% | [8]; [17] -24% | [8]; at 50.0 µM 46.1% | [9]; at 1.2 µM 7% | [9]; at 3.7 µM 21% | [9]; at 11.0 µM 27% | [10]; [17] 19% | [10]; at 50.0 µM 40.2% | [11]; at 1.2 µM 8% | [11]; at 3.7 µM -8% | [11]; [17] 10% | [11]; at 11.0 µM 22% | [11]; at 33.0 µM 55% | [11]; at 50.0 µM 28.4% | [12]; at 1.2 µM -25% | [12]; at 3.7 µM -21% | [12]; at 11.0 µM 38% | [13]; at 1.2 µM -1% | [13]; at 3.7 µM 20% | [13]; at 11.0 µM 33% | [14]; at 1.2 µM 27% | [14]; at 3.7 µM 30% | [14]; at 11.0 µM 36% | [15]; [17] 12% | [15]; [18] 40% | [16]; at 1.2 µM 10% | [16]; at 3.7 µM 7% | [16]; at 11.0 µM 33% | [16]; at 33.0 µM 55%
active: [1]; at 100.0 µM 97% | [2]; at 100.0 µM 98% | [4]; at 33.0 µM 83% | [4]; at 100.0 µM 98% | [5]; [18] 93% | [5]; at 50.0 µM 73.7% | [5]; at 100.0 µM 97% | [6]; at 33.0 µM 76% | [6]; [18] 78% | [6]; at 50.0 µM 86.5% | [6]; at 100.0 µM 98% | [7]; at 100.0 µM 99% | [8]; [18] 92% | [9]; at 33.0 µM 78% | [9]; at 100.0 µM 97% | [10]; [18] 96% | [11]; [18] 93% | [11]; at 100.0 µM 97% | [12]; at 33.0 µM 97% | [12]; at 100.0 µM 94% | [13]; at 33.0 µM 75% | [13]; at 100.0 µM 99% | [14]; at 33.0 µM 73% | [14]; at 100.0 µM 98% | [15]; at 50.0 µM 80% | [16]; at 100.0 µM 98%

CCS(=O)(=O)[O][Sn]([CH2]C)([CH2]C)[O]S(=O)(=O)CC
inactive: [1]; at 1.2 µM -49% | [1]; at 3.7 µM -43% | [1]; at 11.0 µM -29% | [1]; at 33.0 µM -15% | [1]; at 100.0 µM 50% | [2]; at 1.2 µM -47% | [2]; at 3.7 µM -43% | [2]; at 11.0 µM -39% | [2]; at 33.0 µM -25% | [2]; at 100.0 µM 61% | [3]; at 1.2 µM -47% | [3]; at 3.7 µM -43% | [3]; at 11.0 µM -51% | [3]; at 33.0 µM -33% | [3]; at 100.0 µM -35% | [4]; at 1.2 µM -3% | [4]; at 3.7 µM -1% | [4]; at 11.0 µM 1% | [4]; at 33.0 µM 18% | [4]; at 100.0 µM 61% | [5]; at 1.2 µM -4% | [5]; at 3.7 µM -19% | [5]; [17] 21% | [5]; at 11.0 µM 2% | [5]; at 33.0 µM -14% | [5]; [18] 68% | [5]; at 50.0 µM 48.5% | [5]; at 100.0 µM 56% | [6]; at 1.2 µM -5% | [6]; at 3.7 µM 3% | [6]; [17] 6% | [6]; at 11.0 µM 3% | [6]; at 33.0 µM 23% | [6]; at 100.0 µM 69% | [7]; at 1.2 µM -2% | [7]; at 3.7 µM 4% | [7]; at 11.0 µM 4% | [7]; at 33.0 µM 10% | [7]; at 100.0 µM 34% | [8]; [17] 15% | [8]; [18] 69% | [8]; at 50.0 µM 42.2% | [9]; at 1.2 µM -18% | [9]; at 3.7 µM -45% | [9]; at 11.0 µM -33% | [9]; at 33.0 µM -35% | [9]; at 100.0 µM 54% | [10]; [17] 2% | [10]; [18] 32% | [10]; at 50.0 µM 67% | [11]; at 1.2 µM -5% | [11]; at 3.7 µM -9% | [11]; [17] 1% | [11]; at 11.0 µM -8% | [11]; at 33.0 µM -1% | [11]; at 50.0 µM 55.7% | [11]; at 100.0 µM 55% | [13]; at 1.2 µM 1% | [13]; at 3.7 µM 5% | [13]; at 11.0 µM 16% | [13]; at 33.0 µM 28% | [13]; at 100.0 µM 52% | [14]; at 1.2 µM -4% | [14]; at 3.7 µM -9% | [14]; at 11.0 µM -3% | [14]; at 33.0 µM 7% | [14]; at 100.0 µM 51% | [15]; [17] 44% | [15]; at 50.0 µM 59.6% | [16]; at 1.2 µM -29% | [16]; at 3.7 µM -25% | [16]; at 11.0 µM -17% | [16]; at 33.0 µM -16% | [16]; at 100.0 µM 52%
active: [6]; [18] 85% | [6]; at 50.0 µM 77% | [11]; [18] 72% | [15]; [18] 87%
